# About 5,100 (1.5%) of roughly 340,000 compounds were called active. The sample holds actives, similar compounds and a random draw of the others, so the mix is not that of the screen. A number with no mark means an inactive call.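 How the source made its calls: active means mean Tm shift, scaled 0 neutral to 100 positive control, at about 1.3% or above, every replicate too (limit read from the data); inconclusive means no clear call, values can overlap the other calls; inactive means the rest.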
# Target: Fibroblast growth factor 22 (Homo sapiens) (UniProt Q9HCT0)
# Sequence (Q9HCT0 whole entry, looked up): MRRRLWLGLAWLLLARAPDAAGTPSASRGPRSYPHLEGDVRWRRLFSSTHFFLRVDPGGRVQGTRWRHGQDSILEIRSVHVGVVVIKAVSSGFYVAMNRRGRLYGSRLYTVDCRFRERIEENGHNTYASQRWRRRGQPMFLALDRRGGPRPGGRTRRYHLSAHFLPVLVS
# Experiment: FGF22 ligand-induced thermal stabilization – biophysical, thermal shift, single point, FGF22 synaptogenesis inhibitor project, primary screen (AID 651658)
# Conditions: recombinant FGF22 thermal shift, SYPRO orange fluorescence; at 9.99 µM; hits give high values; percent of sucrose octasulfate shift, DMSO zero
row,SMILES,"activity (Tm shift, normalised)"
1,C[C@H]1CCCCO[C@H](CN(C)CC2CC2)[C@@H](C)CN([C@@H](C)CO)C(=O)c2cc(NC(=O)CCC(F)(F)F)ccc2O1,0.058%
2,Clc1ccc(-c2cccc3nccn23)cc1,0.174%
3,CCCNC(=O)N(C)C[C@@H]1Oc2cc(-c3ccccc3)ccc2S(=O)(=O)N([C@H](C)CO)C[C@H]1C,-0.206%
4,O=C(c1cnn2ccccc12)N1CCc2ccccc21,-0.357%
5,COc1ccc2c3c([nH]c2c1)[C@H](CO)N(Cc1ccccc1)CC31CCN(C(=O)c2ccccn2)CC1,-0.204%
6,CCOc1ccc(-c2cc(C(=O)N/N=C/c3ccc(O)cc3)c3ccccc3n2)cc1,0.307%
7,COc1cc(C(=O)N2CCN(C/C=C/c3ccccc3)CC2)cc(OC)c1C,0.444%
8,CN1CCN(/N=C/c2ccc(-c3ccc([N+](=O)[O-])cc3)o2)CC1,42.9% (active)
9,O=C(O)CCC(=O)N(Cc1ccccc1)Cc1ccccc1,-0.007%
10,COc1cc(C=O)c(Br)cc1OCC(=O)NCc1ccccc1,-0.006%
11,CC(C)NC(=O)N1CC2(C1)[C@H](c1ccccc1)[C@H](CO)N2C(=O)C1CCOCC1,-0.068%
12,O=C(c1ccncc1)N1CC2(C1)[C@@H](c1ccccc1)[C@H](CO)N2C(=O)c1ccncc1,-0.088%
13,CN1C(=O)c2cc(NC(=O)c3cccc(F)c3)ccc2OC[C@@H]2O[C@H](CC(=O)N3CCc4ccccc4C3)CC[C@@H]21,1.53% (active)
14,C/C=C/c1ccc2c(c1)O[C@H](CN(C)C(=O)Cc1ccccn1)[C@H](C)CN([C@H](C)CO)S2(=O)=O,-0.272%
15,O=C(NCCc1c[nH]c2ccccc12)C(=O)NCC1CCCO1 (stereo not given),1.53% (active)
16,CCc1ccccc1NC(=O)CN(C)C(=O)c1cc(C2CC2)nn1-c1ccccc1,0.146%
17,COCC(=O)N(C)C[C@H]1Oc2cc(C#C[C@@H](C)O)ccc2S(=O)(=O)N([C@@H](C)CO)C[C@@H]1C,0.023%
18,COc1cc([N+](=O)[O-])ccc1NC(=O)CN1CCCC1,1.49% (active)
19,COc1cccc(S(=O)(=O)N2CC3(CCN(C)CC3)c3c(n(C)c4cc(OC)ccc34)[C@H]2CO)c1,0.01%
20,COc1cccc(CNC(=O)C[C@@H]2C=C[C@@H](NC(=O)C3CCC3)[C@@H](CO)O2)c1,0.068%
21,Cc1ccn2c(=O)c(NC(=O)c3cccc4ccccc34)c(C)nc2c1,-0.089%
22,NC(=O)c1ccc(NC(=O)COC(=O)c2c3c(nc4ccccc24)/C(=C\c2ccc4c(c2)OCO4)CCC3)cc1,-0.321%
23,CO[C@@H](CN(C)S(=O)(=O)c1ccccc1)[C@@H](C)CN(Cc1ccccc1Cl)[C@H](C)CO,0.183%
24,C[C@H](CO)N1C[C@H](C)[C@@H](CN(C)S(=O)(=O)c2ccc(F)cc2)Oc2cc(C3=CCCC3)ccc2S1(=O)=O,-0.123%
25,Cc1c(CCOC(=O)CC23CC4CC(CC(C)(C4)C2)C3)sc[n+]1Cc1ccc([N+](=O)[O-])cc1,-0.223%

row,SMILES,"activity (Tm shift, normalised)"
1,CO[C@@H]1CN(C)C(=O)c2cc(NC(=O)C3CCCC3)ccc2OC[C@@H](C)N(C(=O)Nc2ccc(C(F)(F)F)cc2)C[C@H]1C,-0.774%
2,CNC[C@@H]1Oc2ccc(NC(=O)C3CCCCC3)cc2C(=O)N([C@@H](C)CO)C[C@H]1C,1.59% (active)
3,O=C(c1ccncc1)N1C[C@@H]2[C@H](c3ccccc31)[C@H](CO)N2C(=O)c1ccncc1,1.08%
4,CC=Cc1ccc2n(c1=O)C[C@@H]1[C@@H](CO)[C@H](C(=O)N[C@@H](C)c3ccccc3)[C@H]2N1Cc1ccncc1 (mixture of isomers),-0.334%
5,CC1=CC2=NC(=O)/C(=C/c3coc4ccccc4c3=O)C(=N)N2O1,0.039%
6,COc1cccc(-c2ccc3c(c2)[C@H]2[C@H](CCN2C(=O)c2ccc(F)cc2)[C@@H](CO)N3)c1,-0.166%
7,O=C(N/N=C/c1ccc([N+](=O)[O-])cc1)c1c[nH]c2ccccc12,1.58% (active)
8,CO[C@@H]1CN(C)C(=O)c2ccc(NC(=O)NC(C)C)cc2OC[C@H](C)N(Cc2ccc(-c3ccccn3)cc2)C[C@H]1C,0.425%
9,O=C(CCC(=O)c1cccs1)Nc1nc2ccccc2s1,0.414%
10,O=C(CCN1CCCCC1)N[C@H]1CC[C@H](CCNS(=O)(=O)c2ccc(F)cc2)O[C@@H]1CO,0.837%
11,Cc1cc(Cl)ccc1OCCCC(=O)NCc1ccccn1,43.6% (active)
12,C[C@H]1CN([C@@H](C)CO)C(=O)Cc2cc(NC(=O)Cc3cn(C)c4ccccc34)ccc2O[C@H]1CN(C)Cc1ccccc1,1.01%
13,CN(C)C(=O)c1cccc(-c2ccccc2[C@@H]2[C@@H](CO)N(C(=O)C3CCCCC3)[C@H]2C#N)c1,0.22%
14,Cc1ccc(NC(=O)CCC(=O)c2ccc(Br)cc2)cc1,0.05%
15,Cc1cc(C(=O)O)ccc1[N+](=O)[O-],0.06%
16,CCN(Cc1ccncc1)C(=O)CCc1ccccc1,0.094%
17,Cc1ccc(S(=O)(=O)N2CCCCC2)cc1C(=O)N(C)CC(=O)Nc1cccc(F)c1,-0.088%
18,Cc1cc(C(=O)Nc2ccc3c(c2)C(=O)N(C)[C@@H]2CC[C@H](CC(=O)NC4CCCC4)O[C@@H]2CO3)no1,0.414%
19,O=C(CN1CCCCCC1)Nc1ccc(Br)cc1[N+](=O)[O-],-0.021%
20,CN(Cc1ccccc1)S(=O)(=O)c1nnc(NC(=O)c2ccccc2F)s1,-0.151%
21,COc1ccc(CN2CCN(C(=O)c3cc(C4CC4)nn3-c3ccccc3)CC2)cc1F,-0.038%
22,C[C@H](CO)N1C[C@H](C)[C@H](CN(C)C)Oc2ncc(-c3ccncc3)cc2C1=O,-0.058%
23,COc1ccc(/C=C(/NC(=O)c2ccccc2)C(=O)Nc2cccc(C(=O)O)c2)cc1,-0.131%
24,O=C(Nc1ccccc1F)N1C[C@H]2[C@@H](c3ccccc31)[C@H](CO)N2C(=O)c1ccccn1,-1.13%
25,CCC(C)(C)NC(=O)C(c1cccc(OC)c1OC)N(CC(C)C)C(=O)CCC(=O)Nc1cc(C)on1 (stereo not given),43% (active)

row,SMILES,"activity (Tm shift, normalised)"
1,OCCN1CCN(C(=S)c2ccc(-c3ccccc3)cc2)CC1,-0.171%
2,O=C(C[C@H]1CC[C@H](NC(=O)c2ccc(F)cc2)[C@@H](CO)O1)NCCc1ccncc1,-0.269%
3,CCN(CC)CCNC(=O)c1ccc(NS(=O)(=O)c2ccc3c(c2)OCCO3)cc1,42.9% (active)
4,C[C@H](CO)N1C[C@H](C)[C@H](CN(C)S(=O)(=O)c2cccs2)OCCCC[C@H](C)Oc2ccc(NC(=O)CCCN(C)C)cc2C1=O,-0.21%
5,Cc1ccc(S(=O)(=O)N(Cc2ccccc2)c2ccccn2)cc1[N+](=O)[O-],-0.192%
6,O=C(Oc1ccc(C(=S)N2CCOCC2)cc1)c1ccc(F)cc1,-0.154%
7,C[C@H]1CN([C@@H](C)CO)C(=O)c2cc(-c3ccccc3)cnc2O[C@H]1CN(C)C(=O)C1CCOCC1,0.036%
8,COc1cccc(/C=N/Nc2cc(C)nc(-c3ccccc3O)n2)c1O,43% (active)
9,Cc1ccc(NC(=O)CSc2nnc(CNC(=O)c3ccccc3F)o2)cc1Cl,0.074%
10,COc1cc(OC)cc(-c2nc3ccccc3c(=O)n2NC(=O)c2cccnc2Cl)c1,0.323%
11,O=C(CN1C(=O)NC2(CCCCCC2)C1=O)NC1CC1,-0.266%
12,Cc1ccc(NC(=O)CC(=O)Nc2ccc(C)cc2)cc1,43.3% (active)
13,CO[C@H]1CN(C)C(=O)c2cc(NC(=O)C3CCC3)ccc2OC[C@H](C)N(CC2CCCCC2)C[C@@H]1C,0.141%
14,CN(CCc1ccccc1)C(=O)c1cccc(NC(=O)Cc2ccc([N+](=O)[O-])cc2)c1,-0.076%
15,C[C@H]1CN([C@@H](C)CO)S(=O)(=O)c2ccc(C3=CCCC3)cc2O[C@H]1CN(C)C(=O)Cc1ccncc1,0.421%
16,O=C(NN=C1CCC(=NNC(=O)c2cccnc2)CC1)c1cccnc1,-0.314%
17,COc1cc(C)ccc1OCC(=O)OCC(=O)c1ccc[nH]1,43.3% (active)
18,COc1ccc2c(C)cc(SCC(=O)NCC3CCCO3)nc2c1 (stereo not given),0.011%
19,COc1cccc(NC(=O)c2nn(-c3ccc(OC)cc3OC)c(=O)c3ccccc23)c1,43.4% (active)
20,Cc1nn(Cc2ccccc2)c(C)c1C(=O)NCCN1C(=O)S/C(=C\c2ccc(F)cc2)C1=O,0.11%
21,CN(C)C(=O)C[C@H]1C[C@@H]2c3cc(NC(=O)NC4CCCCC4)ccc3O[C@@H]2[C@@H](CO)O1,-7.03%
22,Cc1ccccc1OS(=O)(=O)c1cccc([N+](=O)[O-])c1,43% (active)
23,O=C(Nc1ccccc1F)N1C[C@H]2[C@@H](c3ccccc31)[C@@H](CO)N2C(=O)Cc1cccnc1,0.459%
24,Cc1ccc(NS(=O)(=O)c2ccc(C(C)C)cc2)cc1S(=O)(=O)N1CCOCC1,-0.175%
25,CN(C)CC(=O)N1[C@H](CO)[C@@H](c2ccc(-c3cccc(C(=O)N(C)C)c3)cc2)[C@@H]1C#N,0.074%

# Reference: PubChem BioAssay AID651658 (Broad Institute, 2012)
